For 28 molecules, outcome and AC50 results are on record in PubChem BioAssay (EPA / NIEHS).

Results filed as inconclusive are left out. Active and inactive are the calls of the source. How the source made its calls: active means hit-call score of the fitted dose curve at least 0.9, where 1 is the maximum; inconclusive means response in the unintended direction; inactive means score below 0.9.

The test in a line: ACEA_AR_agonist_AUC_viability: ACEA Biosciences xCELLigence Real-Time Cell Analysis on Androgen Receptor Agonism for Viability (AID 2283775).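 On AC50: viability read 80 hours after compound addition.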 A digest of the protocol:
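Read-out is area under the impedance curve at 80 h post-dose in 22Rv1 cells, with DMSO as baseline and signal loss taken as reduced viability. Compounds ran in duplicate from 100 uM final.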
Regarding `CC(C)CCCCCCCOC(=O)CCCCC(=O)OCCCCCCCC(C)C`, the result was inactive.

What is called AC50 is the concentration giving half of the maximal activity seen. As to `O=P(OC(CCl)CCl)(OC(CCl)CCl)OC(CCl)CCl`, the AC50 is 31.8 µM (active).

On to `CC1=CC(=O)CC(C)(C)C1`, for which the molecule was called inactive.

Regarding `CC(C)=CCC/C(C)=C/CO`, the AC50 is 33 µM (active).

Consider `COc1ccc(/C=C/S(=O)(=O)NC(=O)c2ccc(C)cc2Cl)cc1`, for which the AC50 was 16.3 µM (active).

As to `O=C(O)CCN(C1(C(=O)NO)CCCC1)S(=O)(=O)c1ccc(Oc2ccc(F)cc2)cc1`, the molecule was classed as inactive.

In the case of `O=C1CCC(N2C(=O)c3ccccc3C2=O)C(=O)N1` (stereo not drawn), the result was inactive.

Turning to `CC[C@H]1OC(=O)[C@H](C)[C@@H](O[C@H]2C[C@@](C)(OC)[C@@H](O)[C@H](C)O2)[C@H](C)[C@@H](O[C@@H]2O[C@H](C)C[C@H](N(C)C)[C@H]2O)[C@](C)(O)C[C@@H](C)C(=O)[C@H](C)[C@@H](O)[C@]1(C)O`, the result was inactive.

With `COCCOc1cc2cc(C(=O)NC3CCN(C(C)C)CC3)n(CC(=O)Nc3ccc(Cl)cn3)c2cn1`, the AC50 was 40.9 µM (active).

For `CCOC(=O)COc1ccc2c(c1)CC(NCC(O)c1cccc(Cl)c1)CC2` (stereo not drawn), the AC50 was 63.6 µM (active).

`CC(=O)c1ccc2c(c1)[C@H](NC(=O)c1ccc(F)cc1)[C@@H](O)C(C)(C)O2`: the molecule was classed as inactive.

Turning to `CC(O)CN(CCN(CC(C)O)CC(C)O)CC(C)O` (stereo not drawn), the molecule was classed as inactive.

In the case of `CC/C(=C\C(=N/O)C(N)=O)C(C)[N+](=O)[O-]` (stereo not drawn), the call was inactive.

Regarding `CC(=O)OCCC(C)C`, the result was inactive.

For the molecule `CCCCCCCCO`, the outcome was inactive.

Take `CCCCC(CC)COC(=O)CCCCCCCCC(=O)OCC(CC)CCCC` (stereo not drawn): the call was inactive.

As for `COC(=O)CC(=O)OC`, the molecule was called inactive.

Turning to `CCNc1ccccc1`, the molecule was classed as inactive.

For `O=C1OC(=O)C2C3C=CC(C3)C12` (stereo not drawn), the result was inactive.

As to `CN(C)c1ccc(Cc2ccc(N(C)C)cc2)cc1`, the AC50 is 56.8 µM (active).

As to `Cc1c(-c2cccnc2)c2ccccc2n1CCCCC(=O)O`, the AC50 was 24.1 µM (active).

Turning to `C=CC(=C)CCC=C(C)C`, the molecule was classed as inactive.

On to `O=C1CCCCCN1`, for which the result was inactive.

Take `O=C(NS(=O)(=O)/C=C/c1ccccc1)c1ccc(F)cc1Cl`: the AC50 was 5.76 µM (active).

For the molecule `COc1ccc(-n2nc(C(F)F)cc2-c2ccc(S(C)=O)cc2)cc1` (stereo not drawn), the molecule was called inactive.

With `Cc1[nH]cnc1C[C@H]1CCc2c(C)c3ccccc3n2C1=O`, the AC50 was 44.5 µM (active).

Regarding `O=C(O)CC(O)C(=O)O` (stereo not drawn), the result was inactive.

As for `CCOCCOCCOCCO`, the call was inactive.
